FXN GAA850 act = FXN promoter activators, primary screen, cell-based, luciferase luminescence, HEK293 lucGAA850; HEK293 lucGAA850 FXN promoter luciferase reporter, 24 h; percent of 10 µM SAHA response; activation, % at 6 µM; 360,000 tested, 0.56% active; AID 540364, 2011;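 active = activation above the average of all compounds screened plus 3 SD, cutoff fixed separately per campaign, cut at about 7.5% in these data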
HSF1 inhib = HSF1 inhibitors in luciferase reporter cells, primary screen, cell-based, NIH3T3, luminescence; 300,000 tested, 0.77% active; activity change, negative = inhibition, % at 7.5 µM (by protocol); NIH3T3-HGL HSE-luciferase, MG132-induced, luminescence 8 h; stronger effect = lower value;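 active = more than half of replicate wells show activity change below -50%, luminescence cut by over half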;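 also: luciferase reports HSF-1 transcriptional activity via heat shock element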
AHR activator = AHR activators, primary screen, cell-based, luminescence, luciferase reporter, human | Aryl hydrocarbon receptor (Homo sapiens), P35869 | AHR-responsive luciferase reporter cells | activation, % at 5 µM | 320,000 tested, 2.5% active | AID 2796, 2010; in the data active = activation above about 47%
Target sequence (P35869 whole entry, looked up): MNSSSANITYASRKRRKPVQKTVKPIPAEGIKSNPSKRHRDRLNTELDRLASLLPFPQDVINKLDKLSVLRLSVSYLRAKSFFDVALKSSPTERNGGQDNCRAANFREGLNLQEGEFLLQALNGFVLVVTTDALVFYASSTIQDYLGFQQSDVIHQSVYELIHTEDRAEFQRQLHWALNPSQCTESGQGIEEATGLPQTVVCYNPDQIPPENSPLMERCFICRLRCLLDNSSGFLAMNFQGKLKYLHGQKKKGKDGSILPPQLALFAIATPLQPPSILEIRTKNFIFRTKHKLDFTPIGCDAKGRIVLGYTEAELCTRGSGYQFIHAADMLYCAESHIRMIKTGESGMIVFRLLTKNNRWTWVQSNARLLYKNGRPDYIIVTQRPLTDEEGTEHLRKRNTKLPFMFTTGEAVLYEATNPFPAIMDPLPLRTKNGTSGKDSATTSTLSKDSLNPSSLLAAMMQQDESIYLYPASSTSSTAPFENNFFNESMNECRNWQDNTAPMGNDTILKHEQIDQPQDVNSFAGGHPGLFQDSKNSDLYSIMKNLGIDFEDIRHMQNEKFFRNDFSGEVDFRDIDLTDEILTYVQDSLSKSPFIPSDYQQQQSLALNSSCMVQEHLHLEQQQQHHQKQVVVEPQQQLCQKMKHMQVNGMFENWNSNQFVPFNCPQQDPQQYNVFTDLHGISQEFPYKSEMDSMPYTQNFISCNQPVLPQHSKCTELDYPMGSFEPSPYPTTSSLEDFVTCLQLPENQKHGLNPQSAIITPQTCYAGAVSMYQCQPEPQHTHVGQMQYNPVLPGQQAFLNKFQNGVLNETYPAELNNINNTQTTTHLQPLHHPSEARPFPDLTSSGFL
NR0B1 inh = DAX1 (NR0B1) inhibitors, primary screen, cell-based, HEK293, Gal4-DAX1, luciferase luminescence; Nuclear receptor subfamily 0 group B member 1 (Homo sapiens), P51843; HEK293 Gal4-DAX1 luciferase reporter; inhibition, % at 6.75 µM; 340,000 tested, 0.99% active; AID 504766, 2011;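 active = inhibition above the mean over all tested compounds plus 3 SD, cut at about 4.2% in these data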;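 also: inhibition shows as a rise in luminescence from relieved DAX1 repression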
HSF-1 act = HSF-1 activators, primary screen, NIH3T3-HGL cells, MG132 stress, luminescence, single point. NIH3T3-HGL HSF-1 luciferase reporter, 8 h; 100% = twice DMSO control signal. activation, % at 9 µM. 300,000 tested, 1.7% active. AID 504408, 2011;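 active = mean replicate activation of at least 50% with a set share of replicates each reaching 50%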
HSP90 refold inh = HSP90 inhibitors, primary screen, cell lysate, luminescence; Rabbit reticulocyte lysate, luciferase refolding luminescence, 3 h; inhibition, % at 5.6 µM; Heat shock protein HSP 90 (rabbit reticulocyte lysate; luciferase refolding); 290,000 tested, 0.91% active; AID 1789, 2009;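 active = inhibition above the screen-wide mean plus 3 SD, computed separately per campaign, cut at about 16% in these data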;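 also: inhibitors lower the luminescence because luciferase stays unfolded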
Of the large screens only hits and unclear results are named; the others gave an inactive call. This is a sample that favours compounds with a hit; in the whole collection about 5.9% have one here.

Cc1ccc(NC2CCCN(C(=O)C3CCCCC3)C2)cc1C (stereo unspecified)	AHR activator 60.4
O=c1c2ccccc2c(C=Nc2ccc(O)cc2)c(O)n1Cc1ccccc1	HSF-1 act 79
Cc1cc(C)cc(NC(=O)C(OC(=O)Cn2cnc3c2c(=O)n(C)c(=O)n3C)c2ccccc2)c1 (stereo unspecified)	none (no result: HSP90 refold inh)
O=C(Nc1ccc(C(F)(F)F)cc1)c1cccnc1N1CCOCC1	AHR activator 61
CC(=O)C1=C(C)NC(SCC(=O)c2ccc(F)cc2)=C(C#N)C1c1ccco1 (stereo unspecified)	AHR activator 64
O=C(CSc1nnc(C2COc3ccccc3O2)o1)Nc1nccs1 (stereo unspecified)	NR0B1 inh 4.4
COc1ccc(Cl)cc1NC(=O)c1noc2c1CCCC2	none
COc1ccc(C(=O)NCCc2nnc3ccc(SCC(=O)NCc4ccccc4)nn23)cc1	none
Cc1[nH]c2ccccc2c1/C=N/Nc1ccc(F)cc1F	AHR activator 78 (no result: FXN GAA850 act, HSF1 inhib, NR0B1 inh, HSF-1 act)
Cn1ccnc1Sc1cc(NCCCO)c([N+](=O)[O-])c2nonc12	HSF1 inhib -95
COc1ccc2c(C)cc(N3CCOCC3)nc2c1	none
O=C(CSc1nnc(COc2ccc3c(c2)CCCC3)o1)Nc1ccc(F)cc1	HSF1 inhib -58
CC1=NN(C(N)=S)C(=O)C1N=Nc1ccc(C)cc1C (stereo unspecified)	AHR activator 67, HSF-1 act inconclusive (no result: FXN GAA850 act, NR0B1 inh)
Cc1ccc(Nc2nnc(SCC(=O)NC(Cc3c[nH]c4ccccc34)C(=O)O)s2)cc1 (stereo unspecified)	none
CN1C(=S)SC(N(O)C(=O)Nc2cccc3ccccc23)C1(C)C (stereo unspecified)	AHR activator 75.1
OCCCCC#Cc1c(-c2ccsc2)sc2ccccc12	AHR activator 49
C=CCc1ccc(OCC(O)CO)c(OC)c1 (stereo unspecified)	HSF-1 act 71
CN(C)CCNC(=O)CN1C(=O)COc2ccc(C(C)(C)C)cc21	HSF1 inhib -68
O=C(NCCN1CCOCC1)c1cc2ccccc2oc1=O	none
COC(=O)c1c(C)[nH]c(C(=O)/C=C/c2ccccc2F)c1C	HSF-1 act 66
CC1=C(C(=O)OCC2CCCO2)C(c2coc3ccc(C)cc3c2=O)C2=C(CCCC2=O)N1 (stereo unspecified)	none
CCOc1ccc(OCCOC(=O)CN(C)S(=O)(=O)c2ccc(NC(C)=O)cc2)cc1	none (no result: HSP90 refold inh)
N#Cc1c(N)c2ccccn2c1C(=O)c1ccc(Br)cc1	AHR activator 61
CCOC(=O)c1c(CN2CCOCC2)n(-c2ccccc2)c2cc(Br)c(O)c(CN(C)C)c12	none
CCCCCC[n+]1c(-c2ccccc2)csc1Nc1ccccc1	HSF-1 act 63
Cc1ccc2c(CN3CCN(S(=O)(=O)/C=C/c4ccccc4)CC3)cc(=O)oc2c1	HSF-1 act 78
CCOc1ncccc1C(=O)NCC1COc2ccccc2O1 (stereo unspecified)	none (no result: HSF1 inhib, HSF-1 act)
N#Cc1ccc(C(=O)N2CCCCC2c2cc(C(=O)Nc3ccc4c(c3)OCO4)no2)cc1 (stereo unspecified)	none (no result: HSF1 inhib, AHR activator, NR0B1 inh, HSF-1 act, HSP90 refold inh)
C=CCCO[C@@H]1O[C@@H](C)[C@H](O)C[C@H]1O	none (no result: HSF1 inhib, HSF-1 act, HSP90 refold inh)
COc1ccc2c(c1)C(=NO)c1cc(OC)ccc1-2	none
CNc1ncnc2c1ncn2[C@@H]1O[C@H](CO)[C@@H](O)[C@H]1O	AHR activator 60 (no result: HSF1 inhib, HSF-1 act, HSP90 refold inh)
COc1cc(OC)cc(C(=O)Nc2ccc(-n3cnnn3)c(C)c2)c1	none
COc1ccc(NC2CCCN(C(=O)COc3ccc(Cl)cc3C)C2)cc1OC (stereo unspecified)	none
Cc1cccc(C)c1-n1c(C)cc(/C=C2\NC(=O)NC2=O)c1C	HSF1 inhib -52
CC1CN(S(=O)(=O)c2cccc(C(=O)N(C)C3CCCCC3)c2)CC(C)O1 (stereo unspecified)	none (no result: HSF1 inhib, AHR activator, HSF-1 act, HSP90 refold inh)
COC(=O)c1sc(S(=O)(=O)NC(Cc2ccccc2)C(=O)O)c(C(=O)OC)c1C (stereo unspecified)	none (no result: HSF1 inhib, HSF-1 act, HSP90 refold inh)
C[C@@H]1CN([C@@H](C)CO)C(=O)c2cc(NC(=O)C3CCCCC3)ccc2O[C@@H](C)CCCCO[C@@H]1CN(C)Cc1ccncc1	none (no result: HSF1 inhib, AHR activator, HSF-1 act, HSP90 refold inh)
c1ccc2c3c([nH]c2c1)CCNC3	HSF-1 act 162
Cc1ccc(-c2nc3cccnc3s2)cc1NS(=O)(=O)c1cccs1	AHR activator 58.9
COc1ccc2nc(NC(=O)CSc3nc4ccccc4o3)sc2c1	NR0B1 inh 4.7
c1ccc(CSC2=NNC(c3ccccn3)S2)cc1 (stereo unspecified)	none
CCOC(=O)c1c(NC(=O)CSc2ncnc3ccccc23)sc(C(C)=O)c1C	HSF-1 act 78
COc1ccc(O)c(/C=N/Nc2nc(C)cc(-c3ccccc3)n2)c1	none (no result: HSP90 refold inh)
O=C1C(=O)c2c(C(=O)c3ccccc3)coc2-c2ccccc21	AHR activator 52
Cn1cc(CNC(=O)c2sc3cccc(Cl)c3c2Cl)cn1	HSF-1 act 89.9
COCCNC(=O)/C(C#N)=C1\N=C(N)c2ccccc21	none
COc1cccc(/C=N/Nc2ncnc3scc(-c4ccccc4)c23)c1OC	AHR activator 52.6
Cc1nc2c(N=Nc3ccccc3F)c(N)nn2c(N)c1C#N	AHR activator 60
CCN(CC)S(=O)(=O)c1cccc(-c2nnc(SCc3nnc(-c4cccs4)o3)n2N)c1	none
CN(C)c1ccc(-c2nnn(CC(=O)Nc3ccc4c(c3)OCCO4)n2)cc1	none
CC(=O)Nc1cccc(-c2cccc3nccn23)c1	none (no result: HSF1 inhib, AHR activator, NR0B1 inh, HSF-1 act, HSP90 refold inh)
Cc1ccc(C)c(-n2c(CNC(=O)c3ccco3)nnc2SCC(=O)Nc2nnc(C)s2)c1	none
Cc1ccc2c(c1)N(CC(=O)O)C(=O)CO2	HSF1 inhib -80
COc1ccc(-c2csc(NC3=NCCCCC3)n2)cc1	AHR activator 57.5
N#CC(=C1CCCC1)c1nc(-c2cc3ccccc3oc2=O)cs1	HSF-1 act 72
O=C(NCCO)/C(=C/c1ccc2c(c1)OCO2)NC(=O)c1ccc(Br)cc1	NR0B1 inh 4.5
CC1=C(CO)C(=O)OC([C@@H](C)C2CC[C@H]3C4C[C@H]5O[C@]56[C@@H](O)C=CC(=O)[C@]6(C)C4CC[C@]23C)C1 (stereo partly specified)	HSF-1 act 64.1 (no result: HSP90 refold inh)
CCOc1ccc(OCC)c(NC(=O)C2CCCN2S(=O)(=O)c2cccc3cccnc23)c1 (stereo unspecified)	AHR activator 47.3
c1ccc(-n2ncc3c2ncn2nnnc32)cc1	none
CCCNC(=S)NC1CC2CCCC(C1)N2Cc1ccc(F)cc1 (stereo unspecified)	HSF1 inhib -61.3
COc1ccc(Cl)c(-c2cc(C(=O)Nc3ccccc3)[nH]n2)c1	none (no result: HSF1 inhib, AHR activator, NR0B1 inh, HSF-1 act, HSP90 refold inh)
CC(C)c1cccc(C(C)C)c1NC(=S)Nc1cccc(Cl)c1	NR0B1 inh 5.7
CC(/C=N/n1c(-c2cc(C)[nH]n2)n[nH]c1=S)=C\c1ccccc1	AHR activator 78

Screening data from PubChem.
